In PubChem BioAssay:
Several values for one entry are separate records, joined by “and”; a condition that tells them apart may be missing. Equal entries are not always repeated. Activity calls are given as the source filed them. Unless noted, no rule for the calls is given here.

Tests used:
[1] = P. berghei load reduction in hepatocytes – cell-based, HepG2, luciferase luminescence, HepG2 viability, primary screen (AID 624349; in the data active = parasite load remaining mostly below about 12%, no sharp cut-off; inactive = mostly above about 10%;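 also: 100% = mean of DMSO negative control wells on the same plate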); conditions: P. berghei liver stage in HepG2, luciferase luminescence, concentration not given here; parasite load remaining: stronger effect = lower value; viability: measured here: HepG2 viability without parasites
[2] = signal quenchers or enhancers, Cy5 substrate/SSB – biochemical, NIH Clinical Collection, E. coli SSB, artefact control for HCV NS3 helicase inhibitor project (AID 743268); conditions: Cy5-oligo bound E. coli SSB, fluorescence interference
[3] = tested on: Hepatitis C virus NS3 helicase; assay: blockers of NS3h binding to DNA – biochemical, fluorescence polarization, NIH Clinical Collection, primary screen (AID 743270); conditions: NS3 helicase binding to Cy5-dT15 DNA, stronger effect = higher value, concentration not given here
[4] = target: Single-stranded DNA-binding protein (Escherichia coli (strain K12)) (UniProt P0AGE0); assay: SSB-ssDNA binding inhibitors – biochemical, fluorescence polarization, NIH Clinical Collection, counter-screen for HCV NS3 helicase inhibitor project (AID 743271; in the data active = inhibition above about 28%); conditions: E. coli SSB-DNA binding, stronger effect = higher value, concentration not given here
[5] = compounds distorting NS3 helicase fluorescence signal – biochemical, NIH Clinical Collection, artefact control for HCV NS3 helicase inhibitor project (AID 743272); conditions: fluorescence interference counterscreen, HCV NS3 helicase assay; stronger effect = lower value;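 also: HCV NS3 helicase with a Cy5 labelled single stranded DNA probe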
[6] = Wnt pathway potentiators raising nuclear beta-catenin – imaging, WNT3A-conditioned medium, mouse C2C12, NPC library, primary screen (AID 1117326; in the data active = nuclear beta-catenin stimulation mostly above about 4.2%, no sharp cut-off; inactive = mostly below about 10%); conditions: stronger effect = higher value
[7] = stimulators of insulin release from INS-1E, primary screen, cell-based, 5 mM glucose, NPC library (AID 1117329;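 active = compound raises insulin release from rat beta cells at 5 mM glucose, no numeric limit stated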); conditions: rat INS-1E insulin secretion, at 10 µM, stronger effect = higher value
[8] = growth inhibition of GSK3B-pretreated HCT116 cells – cell-based, CellTiter-Glo, 0.2 to 20 µM (AID 1117336;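 active = compounds lowering colon cancer cell viability after pretreatment blocking the GSK3B kinase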); conditions: HCT116 viability after GSK3B inhibitor, at 20 µM, stronger effect = higher value
[9] = inhibition of endothelial tube formation, primary screen, imaging, VEGF stimulated, CD31 staining, tube area, NPC library (AID 1117340;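 active = compound that reduces growth-factor-driven endothelial tube area in a mixed cell culture, no cutoff stated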); conditions: VEGF-stimulated ADSC/ECFC co-culture, at 10 µM, stronger effect = higher value
[10] = GLP1 release stimulators, primary, NCI-H716, NPC library (AID 1117341;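 active = compound raises GLP1 secretion from the human gut endocrine cells, with no numeric limit stated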); conditions: NCI-H716 cells, at 10 µM, stronger effect = higher value
[11] = HCT116 colon cancer cell growth inhibition, primary screen, CellTiter-Glo luminescence, NPC library (AID 1117342;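 active = compounds that lower survival of HCT116 colon cancer cells in the luminescence readout, no numeric limit stated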); conditions: at 20 µM (top of the series)
[12] = reduced SW480 viability measured with CellTiter-Glo, NPC library, primary (AID 1117343;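 active = compounds that lower viability of the colon cancer cells in the luminescence readout, with no numeric limit stated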); conditions: CellTiter-Glo luminescence; at 20 µM (top of the series)
[13] = NPC library primary testing for decreased DLD-1 cell viability via CellTiter-Glo (AID 1117346;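 active = compounds that lower survival of DLD-1 colon cancer cells in the luminescence readout, no cutoff given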); conditions: DLD-1 viability, CellTiter-Glo luminescence; at 20 µM (top of the series)
[14] = tested on: Hepatitis C virus NS3 helicase; assay: blockers of NS3h binding to ssDNA – biochemical, fluorescence polarization, LOPAC1280 library, primary screen (AID 687035; in the data active = inhibition above about 37%); conditions: Purified HCV NS3 helicase, Cy5-dT15 ssDNA binding fluorescence polarization; stronger effect = higher value; concentration not given here
[15] = compounds altering Cy5-DNA-NS3h complex signal – biochemical, LOPAC1280, artefact control for HCV NS3 helicase inhibitor project (AID 687037); conditions: Cy5-DNA-NS3h complex fluorescence interference counterscreen
[16] = tested on: Neuropilin-2 / VEGF-C interaction (human); assay: small molecules blocking Neuropilin-2/VEGF-C interaction – biochemical, microplate binding format, z-score (AID 743281); conditions: microplate NRP2/VEGF-C binding assay; stronger effect = lower value

C[C@@H]1C[C@H]2[C@@H]3CCC4=CC(=O)C=C[C@]4(C)[C@@]3(F)[C@@H](O)C[C@]2(C)[C@H]1C(=O)CO
inactive: parasite load remaining [1] 74.3% | fluorescence ratio [2] 0.96 | inhibition [3] -1.97% | inhibition [4] -1.97% | fluorescence ratio [5] 0.92 | nuclear beta-catenin stimulation ([6]; at 10 µM) -1.6% | insulin secretion stimulation [7] 7.5% | viability decrease [8] -14.3% | tube area decrease [9] 6.7% | GLP1 secretion stimulation [10] -0.7% | inhibition of viability [11] 9.7% | viability decrease (inhibition) [12] 3.5% | viability decrease (inhibition) [13] -5%
70.8%: viability [1]
0.6%: nuclear beta-catenin stimulation ([6]; stimulation, at 2 µM)

Cc1[nH]c(=O)c(C#N)cc1-c1ccncc1
69% and 68.9% and 65.5%: viability [1]
0.4%: nuclear beta-catenin stimulation ([6]; stimulation, at 2 µM)
inactive: parasite load remaining [1] 79.2% and 78.4% and 15.3% | inhibition [14] -3% | fluorescence ratio (interference) [15] 1 | fluorescence ratio [2] 1.05 | inhibition [3] -4.36% | inhibition [4] -3.18% | fluorescence ratio [5] 1.02 | z-score [16] 0.188 | nuclear beta-catenin stimulation ([6]; at 10 µM) 0.1% | insulin secretion stimulation [7] 0.8% | viability decrease [8] -19.7% | tube area decrease [9] 4% | GLP1 secretion stimulation [10] 0% | inhibition of viability [11] 16.6% | viability decrease (inhibition) [12] -4.9% | viability decrease (inhibition) [13] -6.1%

CCC1=C(C)CN(C(=O)NCCc2ccc(S(=O)(=O)NC(=O)NC3CCC(C)CC3)cc2)C1=O (configuration not stated)
active: insulin secretion stimulation [7] 29.4%
inactive: parasite load remaining [1] 156% and 92.3% and 45.4% | fluorescence ratio [2] 0.97 | inhibition [3] -1.09% | inhibition [4] 0.39% | fluorescence ratio [5] 0.96 | z-score [16] 1.17 | nuclear beta-catenin stimulation ([6]; at 10 µM) 1% | viability decrease [8] 34.1% | tube area decrease [9] -7.2% | GLP1 secretion stimulation [10] 2.3% | inhibition of viability [11] 2.4% | viability decrease (inhibition) [12] 17.1% | viability decrease (inhibition) [13] 7.8%
98.1% and 72.7% and 68.5%: viability [1]
-1.7%: nuclear beta-catenin stimulation ([6]; stimulation, at 2 µM)

Oc1ccc(C2CNCCc3c2cc(O)c(O)c3Cl)cc1 (configuration not stated)
7.9%: nuclear beta-catenin stimulation ([6]; stimulation, at 2 µM)
active: fluorescence ratio [2] 0.73 | viability decrease [8] 66.2% | tube area decrease [9] 42.2% | inhibition of viability [11] 50.2% | viability decrease (inhibition) [12] 50.9%
74.7% and 61%: viability [1]
inactive: parasite load remaining [1] 97.3% and 13% | inhibition [14] -3% | fluorescence ratio (interference) [15] 0.9 | inhibition [3] -1.98% | inhibition [4] -7.03% | fluorescence ratio [5] 0.87 | z-score [16] 0.0254 | nuclear beta-catenin stimulation ([6]; at 10 µM) 1.1% | insulin secretion stimulation [7] 5.4% | GLP1 secretion stimulation [10] 1% | viability decrease (inhibition) [13] 29.6%

O=C1N(c2ccccc2)c2ccccc2C1(Cc1ccncc1)Cc1ccncc1
3.8%: nuclear beta-catenin stimulation ([6]; stimulation, at 2 µM)
inactive: parasite load remaining [1] 77.9% | inhibition [14] -7% | fluorescence ratio (interference) [15] 0.9 | fluorescence ratio [2] 0.98 | inhibition [3] -11.6% | inhibition [4] -1.18% | fluorescence ratio [5] 0.93 | z-score [16] -0.0491 | nuclear beta-catenin stimulation ([6]; at 10 µM) 0.2% | insulin secretion stimulation [7] 1.2% | viability decrease [8] -9.5% | tube area decrease [9] 17.6% | GLP1 secretion stimulation [10] 2.6% | inhibition of viability [11] -4.7% | viability decrease (inhibition) [12] 23.8% | viability decrease (inhibition) [13] -3.9%
65.3%: viability [1]

Nc1ccn([C@H]2CC[C@@H](CO)O2)c(=O)n1
inactive: parasite load remaining [1] 89% and 87.9% and 17.9% | inhibition [14] 0% | fluorescence ratio (interference) [15] 1 | fluorescence ratio [2] 1.05 | inhibition [3] 2.77% | inhibition [4] -1.64% | fluorescence ratio [5] 1.02 | z-score [16] 0.496 | nuclear beta-catenin stimulation ([6]; at 10 µM) -1% | insulin secretion stimulation [7] -0.3% | viability decrease [8] 6.9% | tube area decrease [9] -2.2% | GLP1 secretion stimulation [10] 1.4% | inhibition of viability [11] -1.1% | viability decrease (inhibition) [12] -0.9% | viability decrease (inhibition) [13] 8.55%
-1.5%: nuclear beta-catenin stimulation ([6]; stimulation, at 2 µM)
73.7% and 72.5%: viability [1]

C[C@@H]1CN(CCCn2c3ccccc3c3ccccc32)C[C@H](C)N1
active: viability decrease [8] 97.5% | tube area decrease [9] 48.2% | GLP1 secretion stimulation [10] 20% | inhibition of viability [11] 107% | viability decrease (inhibition) [12] 128% | viability decrease (inhibition) [13] 82.7%
4.9%: nuclear beta-catenin stimulation ([6]; stimulation, at 2 µM)
inactive: parasite load remaining [1] 35.7% | fluorescence ratio [2] 0.94 | inhibition [3] -6.33% | inhibition [4] 1.18% | fluorescence ratio [5] 0.94 | z-score [16] -0.119 | nuclear beta-catenin stimulation ([6]; at 10 µM) 6.5% | insulin secretion stimulation [7] 16.2%
37.6%: viability [1]

CN(C)CC[C@@H](c1ccc(Cl)cc1)c1ccccn1
active: insulin secretion stimulation [7] 81.7%
inactive: parasite load remaining [1] 51.2% | inhibition [14] -6% | fluorescence ratio (interference) [15] 0.9 | fluorescence ratio [2] 0.95 | inhibition [3] -2.84% | inhibition [4] -2.76% | fluorescence ratio [5] 0.91 | z-score [16] 0.0729 | nuclear beta-catenin stimulation ([6]; at 10 µM) -1.2% | viability decrease [8] -5.1% | tube area decrease [9] -4% | GLP1 secretion stimulation [10] 5.7% | inhibition of viability [11] 28.8% | viability decrease (inhibition) [12] 35.9% | viability decrease (inhibition) [13] -3.4%
68.9%: viability [1]
0.3%: nuclear beta-catenin stimulation ([6]; stimulation, at 2 µM)
